Compound activity: PubChem, National Center for Advancing Translational Sciences (NCATS)
An excerpt weighted towards active compounds, which were near 10% of everything screened.
GLS inhibitor = qHTS for Inhibitors of Glutaminase (GLS) | GLS enzymatic activity, qHTS titration | Potency, µM (highest dose often 45.5 µM), inactives show top-dose activity change, negative = inhibition, most hits filed as inhibitors | 0.21% of 410,000 active; also: % is scaled to controls: 0 for no effect and ±100 for the full control effect
Target sequence (O94925 whole entry, looked up): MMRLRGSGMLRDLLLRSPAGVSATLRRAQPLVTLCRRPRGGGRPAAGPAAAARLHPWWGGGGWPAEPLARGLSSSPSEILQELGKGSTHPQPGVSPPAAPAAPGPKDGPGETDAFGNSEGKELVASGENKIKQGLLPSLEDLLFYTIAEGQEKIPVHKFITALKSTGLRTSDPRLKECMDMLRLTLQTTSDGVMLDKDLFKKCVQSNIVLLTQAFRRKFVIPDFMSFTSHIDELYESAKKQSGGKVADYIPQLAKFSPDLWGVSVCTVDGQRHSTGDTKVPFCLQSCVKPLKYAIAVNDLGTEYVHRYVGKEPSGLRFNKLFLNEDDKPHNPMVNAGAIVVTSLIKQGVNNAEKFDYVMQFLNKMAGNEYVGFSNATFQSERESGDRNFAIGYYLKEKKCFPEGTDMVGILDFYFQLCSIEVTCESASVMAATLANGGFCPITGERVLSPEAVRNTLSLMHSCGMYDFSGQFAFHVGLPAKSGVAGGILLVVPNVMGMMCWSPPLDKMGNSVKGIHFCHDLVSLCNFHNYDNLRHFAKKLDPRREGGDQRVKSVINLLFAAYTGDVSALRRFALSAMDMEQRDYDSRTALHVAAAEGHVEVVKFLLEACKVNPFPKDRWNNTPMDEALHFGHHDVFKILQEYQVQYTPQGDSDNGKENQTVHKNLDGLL
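Read-out is an Amplex red fluorescence increase coupled through glutamate oxidase and HRP, measured before and after 30 min room-temperature incubation. hKGA is in 45 mM KH2PO4 (pH 8.2) with 0.02% Tween-20; glutamine added as 1mM solution.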
G9a block = qHTS Assay for Inhibitors of Histone Lysine Methyltransferase G9a | G9a H3K9 monomethylation, AlphaScreen, 2 h | Potency, µM (titrated, usually from 102 µM), for inactives: at the top dose activity, negative = inhibition, most hits filed as inhibitors | 8.8% of 350,000 active; also: % is scaled to controls: 0 for no effect and ±100 for the full control effect; nearly all actives have a fitted effect of over 75% in size
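Chemiluminescent proximity detection of H3K9 monomethylation, read after 10 min bead incubation in the dark. Reaction: 20 nM G9a, 500 nM biotin-H3K9 peptide, 20 uM SAM cofactor, 2 h, room temperature, following 15 min enzyme-compound preincubation.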
JMJD2A Tudor = qHTS Assay for Inhibitors of JMJD2A-Tudor Domain. AlphaScreen JMJD2A-Tudor / H3K4me3 peptide binding. Lysine-specific demethylase 4A (Homo sapiens), O75164. Potency, µM (highest dose often 114 µM), inactives show at the highest dose activity change, negative = inhibition, hits mostly inhibitors. 4.4% of 390,000 active; also: % is scaled to controls: 0 for no effect and ±100 for the full control effect; nearly all actives have a fitted effect of over 50% in size
HP1b chromo inh = HTS for Inhibitors of HP1-beta Chromodomain Interactions with Methylated Histone Tails | AlphaScreen HP1-beta / biotin-H3K9me3 peptide binding | Potency, µM (series often up to 114 µM), without a hit: at the highest dose activity change, negative = inhibition, usual class: inhibitors | Chromobox protein homolog 1 (Homo sapiens), P83916 | 0.56% of 390,000 active; also: nearly all actives have a fitted effect of over 70% in size
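AlphaScreen: HP1-beta (50 nM) preformed 30 min with biotin-H3(1-18)K9me3 peptide (50 nM) in PBS pH 7.4, 0.01% Tween-20. Compound added for 30 min at RT, then streptavidin donor/nickel chelate acceptor beads (10 ug/mL) for 30 min.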
BAZ2B block = qHTS Assay for Inhibitors of BAZ2B | AlphaScreen BAZ2B-H3K14Ac peptide displacement | 4.4% of 360,000 active | Bromodomain adjacent to zinc finger domain protein 2B (Homo sapiens), Q9UIF8 | Potency, µM (series often up to 114 µM), without a hit: at the top dose activity change, negative = inhibition, most hits filed as inhibitors; also: % is scaled to controls: 0 for no effect and ±100 for the full control effect; nearly all actives have a fitted effect of over 60% in size
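AlphaScreen displacement: compounds (up to 110uM) incubated 30 min at room temperature with a preformed 50 nM BAZ2B/50 nM biotinylated H3K14Ac peptide complex in PBS pH 7.4 with Tween-20. Donor and acceptor beads at 10 ug/mL final added, 20 min light-protected before reading.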
* hit, by the source's call; u = inconclusive; x = no result given; [ ] = another dose, or the depositor's remark. Calls follow the shape of the dose curve; as a rule, active = well fitted curve in the direction sought with a large enough effect; inconclusive = small, poorly fitted or top-dose-only effect, or another doubt; inactive = no such curve, though single readings can be large; an effect the other way counts as inactive or inconclusive. Potency is read from the fitted curve at half-maximal effect.

SMILES | GLS inhibitor | G9a block | JMJD2A Tudor | HP1b chromo inh | BAZ2B block
CCn1ccnc1C(O)c1ccc(N(C)C)cc1 (stereo unspecified) | 44% | 32µM* | u | -5% | u
COc1ccc(Nc2nc3c(S(=O)(=O)c4ccccc4)nnn3c3ccc(Cl)cc23)cc1 | -7% | -7%[59 µM] | 5% | 31% | 0%
CC[C@H](C)[C@@H]1NC(=O)[C@@H](CC(C)C)NC(=O)[C@H](C(C)C)NC(=O)[C@H]2CSSC[C@H](NC1=O)C(=O)N2 | -10% | x | x | x | x
CCN1CCN(S(=O)(=O)c2ccc(Cl)c(C(=O)N(C)C(c3ccccc3)c3ccccc3)c2)CC1 | -5% | 8.9µM* | -30% | -2% | -38%
O=C(NCCS(=O)(=O)NCc1ccc(F)cc1)c1ccc2c(c1)OCO2 | -2% | -3%[0.501 µM] | 11% | 40% | -2%
O=C(C[n+]1cccc(CNC(=O)c2ccc(OC(F)F)cc2)c1)Nc1ccc(F)cc1 | 6% | -20%[59 µM] | -19% | 8% | 6%
CC(C)COc1ccc(-c2nnn(CC(=O)N3CCCC3)n2)cc1 | -7% | -7%[59 µM] | -20% | 14% | 0%
O=C(/C=C/c1ccc(-c2ccc(F)cc2)o1)N1CCCC1 | 0% | 45µM* | -28% | 10% | -14%
Cc1cccc(N2CC(C(=O)Nc3ccc(S(=O)(=O)N4CCCCC4)cc3)CC2=O)c1C (stereo unspecified) | -5% | -11% | -16% | 42% | -24%
COC(=O)c1sc(NC(=O)COc2ccc(OC)cc2)nc1C | 0% | x | -10% | 37% | x
CC1CCN(C(=O)CSc2nncn2-c2ccccn2)CC1 | x | 7.1µM* | 1% | -19% | 9%
CCN(CC)CCCC(C)Nc1c2ccc(Cl)cc2nc2ccc(OC)cc12 (stereo unspecified) | x | 8.4µM* | x | x | -34%
c1ccc(Nc2nc(-c3cccs3)cs2)nc1 | -19% | u | -28%[11.4 µM] | 4% | u
COc1ccc(/C(C)=N/Nc2ccc(C(=O)O)cc2)c(OC)c1 | 42% | 1.6µM* | -15% | 25% | -8%
COc1ccc(CN2C(=O)c3ccccc3NC2c2ccc(OC)c(COc3ccc(NC(C)=O)cc3)c2)cc1 (stereo unspecified) | x | x | -24% | x | x
COc1cccc(CNC(=O)c2ccc(C)c(S(=O)(=O)N3CCCCC3)c2)c1 | 0% | 12%[0.501 µM] | -7% | 28% | -3%
C=CCn1c(NCc2ccc(N(C)C)cc2)nc2ccccc21 | 41% | u | u | u | 45µM*
COC(=O)c1ccc(NC(=O)COc2ccc(S(=O)(=O)N3CCCCC3)cc2)cc1 | -16% | -10%[12.7 µM] | -14% | 17% | 7%
CC(=O)c1ccc(-c2nc3ccccc3n2C)o1 | 2% | -5%[12.7 µM] | -6% | 19% | 7%
COc1cc2[nH]c(=S)n(NC(=O)c3ccccc3)c(=O)c2cc1OC | 7% | u | 89µM* | 19% | u
CCOC(=O)c1c(NC2=NS(=O)(=O)c3ccccc32)sc2c1CCCCC2 | 11% | u | -1% | 43% | 5%
Cc1c2n(c3ccccc13)CCC2=O | -2% | 11% | -5% | 29% | -1%
O=[N+]([O-])c1ccccc1/C=N/N1CCN(c2ccc(Cl)cc2)CC1 | 8% | 18µM* | u | u | 14µM*
CCOC(=O)C1=C(CS(=O)(=O)c2ccccc2)NC(=O)NC1c1ccc(O)c(OC)c1 (stereo unspecified) | 0% | 13% | -4% | 1% | -4%
OC(CNCC1COc2ccccc2O1)COCc1cccs1 (stereo unspecified) | 12% | 8.9µM* | 1.6µM* | -51% | 89µM*
SMILES | GLS inhibitor | G9a block | JMJD2A Tudor | HP1b chromo inh | BAZ2B block
CCC(c1nnnn1Cc1ccco1)N(CCc1ccccc1)Cc1cc2cc(C)ccc2[nH]c1=O (stereo unspecified) | 12% | 40µM* | -16% | 11% | -34%
O=C1NC(=S)SC1=C1CCCC1 | 9% | 18µM* | u | 1% | 32µM*
CNC1C(O)C(O)C(CO)O[C@H]1OC1C(O[C@@H]2C(O)C(O)[C@@H](N=C(N)N)C(O)C2N=C(N)N)OC(C)[C@]1(O)C=O (stereo partly specified) | x | -27%[2.33 µM] | x | x | x
CCCCN1CC(=O)N2[C@H](c3ccc(Cl)cc3)[C@@H]3C(=O)N(CC)C(=O)[C@@H]3[C@]2(Cc2ccccc2)C1=O | -4% | 11% | -4% | 20% | -4%
Cn1cc(C2=C(c3cn(CCCSC(=N)N)c4ccccc34)C(=O)NC2=O)c2ccccc21 | x | 7.9µM* | x | x | x
CCOC(=O)c1ccc(NCc2ccc(N(C)C)cc2)cc1 | 0% | 10µM* | u | -11% | 11µM*
COc1cc(C#Cc2c(-c3cncn3C)n(C)c3ccc(-c4ccc(OC)nc4)cc23)cc(OC)c1 | 2% | -2%[0.501 µM] | 14µM* | -11% | 40µM*
CCn1cc(CNC(=O)c2ccc(OC3CCN(Cc4ccccn4)CC3)cc2)cn1 | -9% | 19% | -24% | 25%[57 µM] | -15%
CCC(=O)Nc1nnc(-c2ccc(Cl)s2)o1 | -2% | -10% | -19% | 25% | x
N#Cc1ccccc1OCC(=O)OCC(=O)NC1CCCCCC1 | 0% | -1%[59 µM] | -2% | 29% | -2%
O=C(O)c1cc(S(=O)(=O)Nc2ccc(N3CCCCC3)cc2)ccc1Cl | 1% | -18%[59 µM] | -30% | 10% | -32%
CC(=O)N(Cc1ccc(F)cc1)C1=C(NCCc2ccccc2)C(=O)c2ccccc2C1=O | -7% | 28µM* | 20µM* | -68% | 14µM*
O=C(CN1CCOCCOCCOCC1)Nc1ccccc1 | 0% | u | -8% | 33% | 2%
Nc1ccc(Nc2ccccc2)c(Cl)c1 | 23% | u | u | u | 50µM*
COc1nc(-c2ccccc2)cc(-c2ccccc2)n1 | -7% | 88%[59 µM] | 231% | 333% | 123%
COCCCN1C(=O)C(=O)/C(=C(/O)c2ccc(OCC(C)C)cc2C)C1c1cccnc1 (stereo unspecified) | -1% | u | 79µM* | 15% | -1%
Cc1cnc(NC(=O)NCC2CCCC(CNC(=O)Nc3ncc(C)s3)C2)s1 (stereo unspecified) | 1% | u | u | -19% | 32µM*
OCC[C@@H]1C[C@@H](O)[C@H](O)[C@@]2(Cc3ccccc3O2)O1 | -5% | 16µM* | -13% | 50% | -31%
CCc1ccc(NC(=O)C2CCN(S(=O)(=O)c3c(C)[nH]c(=O)[nH]c3=O)CC2)cc1 | -2% | -1% | -11% | 14% | -4%
O=C(NNc1cc(Br)c(O)c(Br)c1)c1ccccc1 | -2% | 5µM* | 8.9µM* | 40µM* | 8.9µM*
